# Assays:
# Assay in all cases: PBM binding z-score (relative to random genomic background probes); higher = stronger binding; sequences stand for … in GC…GCGATTGACAGCGTAGAATGAAGG
# [1] = test system: PPARg:RXRa DBDmut IVT, anti-RXR (DBD mutation: RXRa K156A/R161A, NR concentration 270 nM, RXRa partner concentration 90 nM)
# Outline: (§1)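 On custom Agilent 4×180K arrays, double-stranded probes with 34-nt variable regions carried direct-repeat seeds, single-nucleotide variants, half-site ablations or random human genomic background. Ligand-free nuclear receptor dimers were applied for 1 h, and binding was read with antibodies against each partner (one per run). Binding z-scores come from regression-normalized fluorescence, with the random background probes as reference.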
# [2] = test system: PPARg:RXRa IVT, anti-PPARg (NR concentration 270 nM, RXRa partner concentration 90 nM)
# Outline: as §1
# [3] = test system: PPARg DBDmut:RXRa IVT, anti-PPARg (DBD mutation: PPARg1 K132A/R137A, NR concentration 270 nM, RXRa partner concentration 90 nM)
# Outline: as §1
# [4] = test system: PPARg DBDmut IVT, anti-PPARg (DBD mutation: PPARg1 K132A/R137A, NR concentration 270 nM)
# Outline: as §1
# [5] = test system: PPARg homodimer (NR concentration 180 nM)
# Outline: as §1
# [6] = test system: PXR:RXRa (NR concentration 270 nM, RXRa partner concentration 90 nM)
# Outline: as §1
# [7] = test system: PXR homodimer (NR concentration 270 nM)
# Outline: as §1
# [8] = test system: RARa:RXR (NR concentration 270 nM, RXRa partner concentration 90 nM)
# Outline: as §1
# [9] = test system: RARa homodimer (NR concentration 270 nM)
# Outline: as §1
# [10] = test system: RARb:RXRa (NR concentration 270 nM, RXRa partner concentration 90 nM)
# Outline: as §1
Sequence,PBM binding z-score [1],PBM binding z-score [2],PBM binding z-score [3],PBM binding z-score [4],PBM binding z-score [5],PBM binding z-score [6],PBM binding z-score [7],PBM binding z-score [8],PBM binding z-score [9],PBM binding z-score [10]
GCAGACAAGTGAAACGCAGGTAACTCAGGGTGGC,-0.601,-0.398,-0.525,-1.2,-0.82,-0.683,-0.723,-0.207,-0.732,-1.75
CCTATTAGTTGACCAGAAGGGCAACCGAAGCTCG,0.319,0.518,-0.0786,0.481,1.64,0.463,0.906,0.452,2.07,1.61
TAGCCTAGGTCATTGGGCCGGTATAGTACGCATC,1.71,3.19,0.219,-0.308,0.812,1.39,-0.428,1.95,-0.0602,3.48
GCGACTGCGGCATCAGCAGGTTACCATAACTTAA,-0.255,-0.657,-1.23,-0.596,-0.378,-0.379,-0.376,-0.0824,-0.219,-0.277
ATCGAAAGGTCGACGAGGTGAGTCTACACCGTTT,0.545,2.03,1.28,0.606,1.13,3.31,0.495,3.84,0.442,3.98
GTACCAAGGTGAATAGGTCTTTGATGAGTAGGCG,2.18,2.5,0.818,0.145,0.986,0.0831,0.119,0.721,0.436,1.36
CCATACGGGTCACTCCAGGTTATAGCATCGGAGT,1.6,3.66,-0.54,0.0685,1.66,4.94,0.464,3.54,0.63,3.54
GATACAGGGTCAGCTAGAGGCAAGAGTATGGAAA,0.7,2.39,-0.415,-0.265,0.979,2.1,-0.207,2.8,0.136,3.97
CGTCAAAGTTCAAGTAAGGTAACGTAAAGCACGC,0.544,2.41,0.93,0.765,3.47,5.21,3.9,4.3,1.99,5.29
AGTCAAAGTTCATCTCGGTAACGTAAGATATGCT,0.386,2.85,1.54,1.05,2.38,4.97,4.44,3.65,1.33,5.06
AGACCGAGGGCAATGAGTTGATAGCACGGGTGGC,0.184,0.251,-0.826,-1.67,-1.05,1.23,5.21,-0.109,-0.589,1.79
TCTTATAGATCAGCAGGTTAAGAAAGCTGGCCAA,1.67,0.0176,0.00144,-0.0268,0.0461,0.161,-0.509,0.109,-0.091,0.115
CCTATTAGTTGACCATAAGGTCAACCGAAGCTCG,1.02,2.48,2.56,1.37,4.93,4.62,2.57,5.3,3.95,3.72
CGTAGCAGGCCAATCTGGGTCACTCAAGGCTTGA,4.39,5.41,0.0881,-0.653,0.384,1.07,-0.642,1.47,-0.582,1.48
CTGGAAAGGTCGTGCTCAGGTGAGTATACCAAAC,0.634,1.35,-0.0196,0.149,1.33,3.07,-0.203,4.31,-0.374,3.59
GCTTGTAGATCAAGGTTAAGGAAGACTAAGCTAA,1.33,1.17,-0.221,0.338,0.301,0.301,-0.237,0.84,-0.272,0.798
CCAGACAGGTGAGAAGGTAACGCAGCCTCGATTA,1.37,0.83,-0.151,-0.199,0.904,0.0317,0.012,0.312,0.438,0.806
CCAGACAGGTGAAAGGTAACTCTGTCTGGTACGC,2.33,3.16,0.131,-0.269,0.283,1.16,-0.171,2.16,-0.0874,1.24
CTCGAAAGGCCGTGCTCAGGTGAGTATACCAAAC,-0.523,-0.175,-0.959,-0.325,-1.11,-0.568,-0.631,-0.118,-0.796,1.05

# Reference: the supplement of paper PMC6555819
